{"source": "PubChem BioAssay (NCATS)", "note": "Records with an inconclusive call do not appear. Unmarked numbers belong to inactive results. The source made the active and inactive calls. Calls come from the whole dose curve; as a rule, active = well fitted inhibition curve with a large enough effect; inconclusive = small, poorly fitted or top-dose-only effect; inactive = flat fitted curve, though single readings scatter. Potency is the fitted concentration of half-maximal effect."}
{"experiment": "BET inhibitor-based combinations targeting novel dependencies in MECOM-rearranged (r) AML: AML-194 cell line (AID 2202237; note: nearly all actives have a fitted effect of over 40% in size;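 for viability (% of control): plate controls were vehicle wells for no effect and wells without cells for full effect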)", "settings": "AML-194 (MECOM-r AML) viability, CellTiter-Glo, 48 h; series mostly up to 46 µM; viability (% of control): at the top concentration", "method_in_brief": "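Viability of cells (500 per well) is scored by luminescent CellTiter-Glo at 48 hr post-dosing. Eleven-point titrations are normalized to DMSO and empty controls and reduced to AUC values.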", "units": {"viability (% of control)": "%"}}
{"molecule": "CN(C)[C@@H]1C(=O)C(C(N)=O)=C(O)[C@@]2(O)C(=O)C3=C(O)c4c(O)cccc4[C@@](C)(O)[C@H]3[C@H](O)[C@@H]12", "viability (% of control)": 108}
{"molecule": "C/C(O)=C(\\C#N)C(=O)Nc1cc(Br)ccc1Br", "viability (% of control)": 100}
{"molecule": "COc1cc(C)[nH]c(=O)c1CNC(=O)c1c(C)n([C@H](C)C2CCN(CC(F)(F)F)CC2)c2ccccc12", "viability (% of control)": 107}
{"molecule": "COc1cc([C@@H]2c3cc4c(cc3[C@@H](O)C3COC(=O)C32)OCO4)cc(OC)c1O", "note": "(some centres not stated)", "Potency": "332 nM (active)"}
{"molecule": "CC1(C)CC(O)CC(C)(C)N1O", "viability (% of control)": 113}
{"molecule": "C[C@@H](C1CC[C@@]2(O)C3=CC(=O)[C@@H]4C[C@@H](O)[C@@H](O)C[C@]4(C)[C@H]3CC[C@]12C)[C@H](O)CCC(C)(C)O", "note": "(some centres not stated)", "viability (% of control)": 104}
{"molecule": "CC1(C)CC[C@]2(NC(=O)C(C)(F)F)CC[C@]3(C)[C@H](C(=O)C=C4[C@@]5(C)C=C(C#N)C(=O)C(C)(C)[C@@H]5CC[C@]43C)[C@@H]2C1", "Potency": "1860 nM (active)"}
{"molecule": "COc1cc2cc(c1Cl)N(C)C(=O)C[C@H](OC(=O)C(C)C)[C@]1(C)O[C@@H]1[C@H](C)[C@@H]1C[C@@](O)(NC(=O)O1)[C@H](OC)/C=C/C=C(\\C)C2", "viability (% of control)": 17.7}
{"molecule": "O=C(NCC1CCOCC1)c1cnc(Nc2ccc(Cl)cc2Cl)nc1C(F)(F)F", "viability (% of control)": 103}
{"molecule": "C[C@]12CC[C@H](O)CC1=CC[C@@H]1[C@@H]2CC[C@]2(C)C(=O)CC[C@@H]12", "viability (% of control)": 112}
{"molecule": "C[C@]12CC[C@H]3[C@@H](CCC4=CC(=O)CC[C@@]43C)[C@H]1CC[C@H]2OC(=O)CCC1CCCC1", "viability (% of control)": 106}
{"molecule": "N#CC(O[C@@H]1O[C@H](CO[C@@H]2O[C@H](CO)[C@@H](O)[C@H](O)[C@H]2O)[C@@H](O)[C@H](O)[C@H]1O)c1ccccc1", "note": "(some centres not stated)", "viability (% of control)": 96.8}
